Dicer inh – inhibitors of Dicer pre-microRNA processing, primary screen, biochemical, cat-ELCCA, chemiluminescence. z-score at 25 µM. Endoribonuclease Dicer (Homo sapiens), Q9UPY3. hit rate 6% among 47,000. cat-ELCCA pre-miR-21 Dicer processing; stronger effect = higher value. AID 1347074, 2019; in the data active = z-score above about 3, passing the limit was not always enough;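 note: higher signal means more uncleaved substrate so more Dicer inhibition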
Target sequence (Q9UPY3 whole entry, looked up): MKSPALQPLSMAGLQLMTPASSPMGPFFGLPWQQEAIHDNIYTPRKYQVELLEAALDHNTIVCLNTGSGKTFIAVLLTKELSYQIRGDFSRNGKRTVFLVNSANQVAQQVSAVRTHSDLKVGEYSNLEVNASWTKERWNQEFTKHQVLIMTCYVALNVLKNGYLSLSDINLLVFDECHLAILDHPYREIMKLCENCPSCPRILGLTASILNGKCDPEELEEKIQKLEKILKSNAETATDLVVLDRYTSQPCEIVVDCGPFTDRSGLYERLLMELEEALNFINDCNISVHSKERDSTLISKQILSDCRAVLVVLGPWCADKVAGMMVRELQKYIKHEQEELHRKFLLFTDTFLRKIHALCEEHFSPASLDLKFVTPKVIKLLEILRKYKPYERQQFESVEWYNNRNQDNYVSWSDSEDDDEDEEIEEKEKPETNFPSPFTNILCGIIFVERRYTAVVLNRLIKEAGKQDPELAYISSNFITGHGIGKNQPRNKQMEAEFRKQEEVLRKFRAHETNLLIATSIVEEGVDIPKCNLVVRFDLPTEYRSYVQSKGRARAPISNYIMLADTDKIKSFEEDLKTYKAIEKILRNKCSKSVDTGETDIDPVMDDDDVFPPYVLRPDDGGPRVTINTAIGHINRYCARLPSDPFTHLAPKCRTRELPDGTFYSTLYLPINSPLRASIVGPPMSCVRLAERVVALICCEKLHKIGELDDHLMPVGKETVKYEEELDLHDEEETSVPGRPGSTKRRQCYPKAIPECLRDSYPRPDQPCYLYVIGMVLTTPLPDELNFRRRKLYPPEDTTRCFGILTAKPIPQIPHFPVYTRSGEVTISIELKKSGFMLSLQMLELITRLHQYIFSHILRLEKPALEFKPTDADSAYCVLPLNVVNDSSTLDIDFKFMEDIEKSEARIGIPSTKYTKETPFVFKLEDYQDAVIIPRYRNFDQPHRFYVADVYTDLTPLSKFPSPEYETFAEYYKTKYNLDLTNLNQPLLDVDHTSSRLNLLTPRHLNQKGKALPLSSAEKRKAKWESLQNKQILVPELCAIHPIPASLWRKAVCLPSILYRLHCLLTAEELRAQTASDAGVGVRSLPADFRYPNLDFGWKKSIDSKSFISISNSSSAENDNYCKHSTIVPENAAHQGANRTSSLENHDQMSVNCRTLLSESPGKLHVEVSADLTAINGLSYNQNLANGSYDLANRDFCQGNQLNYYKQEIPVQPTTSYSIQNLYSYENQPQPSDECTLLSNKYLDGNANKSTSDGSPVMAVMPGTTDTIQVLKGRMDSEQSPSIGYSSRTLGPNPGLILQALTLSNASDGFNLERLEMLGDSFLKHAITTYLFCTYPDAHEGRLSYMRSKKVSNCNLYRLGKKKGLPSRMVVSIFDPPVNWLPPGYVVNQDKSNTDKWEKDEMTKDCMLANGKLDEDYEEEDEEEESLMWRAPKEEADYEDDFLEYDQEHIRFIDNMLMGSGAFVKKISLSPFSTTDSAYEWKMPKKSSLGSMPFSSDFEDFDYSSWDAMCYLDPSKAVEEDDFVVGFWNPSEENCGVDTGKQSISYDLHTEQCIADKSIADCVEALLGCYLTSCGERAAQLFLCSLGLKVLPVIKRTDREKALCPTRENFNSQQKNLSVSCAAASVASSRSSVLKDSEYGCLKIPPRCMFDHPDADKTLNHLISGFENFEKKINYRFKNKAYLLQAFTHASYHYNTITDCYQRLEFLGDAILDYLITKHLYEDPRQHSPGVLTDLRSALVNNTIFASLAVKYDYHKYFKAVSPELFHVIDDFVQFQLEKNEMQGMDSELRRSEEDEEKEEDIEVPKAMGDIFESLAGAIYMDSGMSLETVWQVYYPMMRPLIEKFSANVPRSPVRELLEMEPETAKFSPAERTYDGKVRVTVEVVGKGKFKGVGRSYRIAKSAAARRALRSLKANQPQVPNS
Each line names hits and unclear results; the compound was inactive in the other large screens. The sample as a whole holds a higher share of hits than the screen did.

CCOC(=O)Nc1nc2ccc(C)cc2[nH]1	none
O=C1SC(Nc2cccc(Br)c2)C(=O)N1c1ccccc1 (stereo not given)	none
CCOC(=O)/C(C#N)=C/Nc1nc2c(OC)cccc2s1	none
Cc1ccc(-c2cc(C(F)(F)F)c(C#N)c(SCC(=O)O)n2)cc1	none
COc1ccc(OCC(O)Cn2c(C)[n+](C)c3ccccc32)cc1 (stereo not given)	Dicer inh 3.79
Cc1nc2ccccn2c1-c1ccnn1C(=O)c1ccc(C(F)(F)F)cc1	none
CCOC(=O)c1c(NC(=S)N2CCc3ccccc32)sc2c1CCN(C(=O)OCC)C2	none
S=c1[nH]nc(CSc2nc(-c3ccccc3)cn2-c2ccccc2)n1-c1ccccc1	none
CN1CCN(C(=O)CN2C(=O)COc3ccc(Cl)cc32)CC1	none
O=C(O)c1ccc2oc3ccccc3c(=O)c2c1	none
CCOC(=O)NC(=S)NCCc1c[nH]c2ccccc12	none
CC(C)(C)C(=O)ON=C(c1ccc(F)cc1)c1ccc(F)cc1	none
COc1nccnc1NS(=O)(=O)c1ccc(NC(=O)c2ccc(Br)cc2)cc1	none
CCc1nnc(NC(=O)c2ccccc2O)s1	Dicer inh 4.2
CCOc1cc(S(=O)(=O)Nc2ccccn2)ccc1Cl	none
CNC(=O)c1cccc2cccc(Sc3ccccc3C(=O)O)c12	Dicer inh 24.7
CCCSc1ccc2nc(NC(C)=O)[nH]c2c1	none
COCCCNC(=S)NNC(=S)Nc1ccccc1	Dicer inh 3.59
Cc1ccc(C(=O)C2C(=O)c3ccccc3C2=O)cc1	none
Cc1cc(C)c(CSC2=NCCN2)c(C)c1CSC1=NCCN1	none
Cc1oc(-c2ccccc2)cc1C(=O)/C=C/N(C)C	none
CCc1ccc(CC)c(S(=O)(=O)Nc2ccc3oc(=O)sc3c2)c1	Dicer inh 7.82
CCOC(=O)n1c(=S)oc2ccccc21	none
Cc1c(S(=O)(=O)c2ccc(Cl)cc2)csc1C(=O)Nc1ccc(N2CCOCC2)c(Cl)c1	none
Brc1ccc(OCc2nc(-c3ccncc3)no2)cc1	none
Cc1cccc(-c2noc(-c3cc(C)cc(C)c3)n2)c1	none
O=C(Nc1ccc(O)cc1)c1cc2nc3c(c(C(F)(F)F)n2n1)CCc1ccccc1-3	Dicer inh 3.2
Cc1ccccc1C1NC(=O)c2c(sc3c2CCN(C)C3)N1 (stereo not given)	none
CCCCCCNC(=O)NCCCC(=O)O	none
O=C(Nc1cccs1)Nc1ccccc1N1CCOCC1	none
CCCCn1c(COc2ccc(OC)cc2)nc2ccccc21	none
Cc1cc(C)c(C#N)c(OC(=O)c2c(F)cccc2F)n1	Dicer inh 71.2
CC(C)NC(=O)CSc1nc(-c2ccc(F)cc2)cc(C(F)(F)F)n1	none
Clc1ccc(Nc2nc(SCc3ccccc3)nc3nc(N4CCOCC4)ncc23)cc1	none
Cc1cc(N/N=C/c2ccc([N+](=O)[O-])s2)nc2c(N)n[nH]c12	none
Cc1cc(C)c(NC(=S)NCc2csc3ccccc23)c(C)c1	none
CCOc1cccc(=O)c2c(C)n(-c3ccc(C)cc3)c(C)c12	none
Fc1ccc2[nH]c(CN3CCN(c4ccccn4)CC3)cc2c1	none
C#CC(C)(C)NC(=O)c1ccc(C(C)(C)C)cc1	none
Cc1ccc2c(=O)c(C(=O)c3ccccc3)coc2c1	Dicer inh 5.49
CC(=O)Oc1ccc2nc(-c3ccccc3F)oc(=O)c2c1	none
COc1ccc(C2CC(c3cc(Cl)ccc3O)=NN2)cc1 (stereo not given)	Dicer inh 5.8
COc1ccc(O)c(C2=NN3C(C2)c2cccc(OC)c2OC3c2cccnc2)c1 (stereo not given)	none
COC(=O)C1=C(C(=O)OC)SC(=C2C(=S)C(C)(C)N(C(=O)C3CC3)c3ccc(C)cc32)S1	none
CCCN1C(=O)C2(/C(=C(/O)c3ccc(Cl)cc3)C(=O)C(=O)N2CCOC)c2ccccc21 (stereo not given)	none
Cc1cc(C)nc(SCCC(=O)O)n1	Dicer inh 3.23
N/C(=N\OC(=O)Nc1csc(-c2cccc(Cl)c2Cl)n1)c1ccc(C(F)(F)F)cc1	none
O=C(Nc1cccnc1)c1cc2nc(-c3ccc(Cl)cc3)cc(C(F)(F)F)n2n1	none
CCN1C(=O)C2(/C(=C(/O)c3ccc(OC)cc3)C(=O)C(=O)N2CCCOC)c2ccccc21 (stereo not given)	none
O=C(O)CCC(=O)N1c2ccccc2NC2=C(C(=O)CC(c3ccccc3)C2)C1c1cccc(F)c1 (stereo not given)	none
COCC(=O)Nc1sccc1C(=O)OC	none
CN1CCN(c2ncnc3oc(-c4ccccc4)c(-c4ccccc4)c23)CC1	none
COC(=O)c1c(C)[nH]c(C)c1/C=N/N=C/c1c(C)[nH]c(C)c1C(=O)OC	none
Oc1ccc(F)cc1-c1ccnc2cc(-c3ccc(Cl)cc3)nn12	Dicer inh 4
COc1cccc2c1C(=O)c1c(O)c3c(c(O)c1C2=O)C[C@@](O)(C(=O)CO)C[C@@H]3O[C@@H]1C[C@H](N)[C@@H](O)[C@H](C)O1	none
CC(=O)NC(C)Cc1c[nH]c2ccccc12 (stereo not given)	none
NC(=O)c1nnn(Cc2ccc(F)cc2)c1N	none
COc1cccc(C2C3=C(Nc4c2c(=O)n(C)c(=O)n4C)c2ccccc2C3=O)c1 (stereo not given)	none
CC1(C)CC(=O)C2=C(C1)N(c1ccc(S(N)(=O)=O)cc1)C(N)=C(C#N)C2c1ccccc1Cl (stereo not given)	none
COc1cc(C(=O)NS(=O)(=O)c2ccccc2C)ccc1Cc1cn(C)c2ccc(NC(=O)OC3CCCC3)cc12	Dicer inh 4.3
CC(C)n1c(SCc2ccccc2F)nc2c1c(=O)n(C)c(=O)n2C	none
COC(=O)C1c2ccccc2Oc2ccccc21	none
Cc1ccc(C2C=C(c3ccccc3)Nc3nc(NS(=O)(=O)c4ccc(C)cc4)nn32)cc1 (stereo not given)	Dicer inh 3.96
CN1CCN(C(=O)Oc2ccccc2)CC1	Dicer inh 3.8
S=C(N/N=C/c1cccc2ccccc12)Nc1c(Cl)cccc1Cl	none
COC(=O)c1sc2cc(-c3ccc(F)cc3)sc2c1C	Dicer inh 3.8
COCc1nc(-c2ccc(-c3ccc(Cl)cc3)nc2OC)no1	none
COC(=O)c1cc(NS(=O)(=O)c2ccc(F)cc2)cc(C(=O)OC)c1	none
CCOC(=O)CSC(=S)NCc1ccc(F)cc1	none
CC1CC(C)(C)CC2(CC(=O)N(c3ccc(Cl)cc3)C2=O)C1 (stereo not given)	none
O=c1[nH]c2ccc(NCc3ccc4c(c3)OCO4)cc2[nH]1	none
COC(=O)c1ccc(S(=O)(=O)Nc2ccc(N3CCOCC3)cc2)n1C	Dicer inh 3.58
CCOc1cc(C2C(C(=O)OCC3CCCO3)=C(C)NC3=C2C(=O)CC(C)(C)C3)cc(Cl)c1O (stereo not given)	none
COc1ccc(O)c(C(=O)CC(=O)c2ccc(F)cc2)c1	none
Cc1ccc(O)c(C2=NN3C(C2)c2ccccc2OC3c2ccncc2)c1 (stereo not given)	none
Cc1cccc2cc(-c3noc(-c4ccccc4F)n3)c(=O)[nH]c12	none
C/C(=N\NC1=NCCN1)c1ccc(Br)cc1	none
O=C(O)CCC(C(=O)O)N1C(=O)c2ccccc2C1=O (stereo not given)	Dicer inh 3.2
Cc1ccc(C(=O)c2cc(O)c(O)c([N+](=O)[O-])c2)cc1	Dicer inh 8.4
CCCCC(Nc1ncnc2ccc(Br)cc12)C(=O)O (stereo not given)	Dicer inh 3.9
Cc1cc(C)nc(SCC(=O)c2ccccc2)n1	none
N#Cc1c(-c2ccccc2)c2c([nH]c1=O)-c1ccccc1CC2	none
COC(=O)c1ccc(Cl)cc1NC(=O)c1ccccc1Cl	none
COc1ccc(OC)c(CN2CCN(Cc3c[nH]c4ccccc34)CC2)c1	none
Cc1cc(=O)oc2cc(NC(=O)CSCC(=O)O)ccc12	none

Screening results: PubChem BioAssay, Center for Chemical Genomics, University of Michigan
